{"source": "ChEMBL document CHEMBL3433997", "about": "“St. Jude Leishmania screening dataset” (2016)", "data": [{"molecular_target": "Hexose transporter 1 (Plasmodium falciparum) (UniProt O97467)", "assay": "ST_JUDE_LEISH: Cytotoxicity at 2uM final concentration against transgenic Leishmania Mexicana promastigotes LmPfHT that are glucose transport deficient and complemented with the Plasmodium falciparum hexose transporter. Activity is measured by DNA content using SYBR green in vitro", "assay_type": "functional", "units": {"inhibition": "%"}, "values": [{"compound": "CNCCNCc1ccc(-c2ccc(-c3nc4cccc(C)c4[nH]3)cc2)cc1", "inhibition": 4.65}, {"compound": "COc1cc(C)nc2ccc(NC(=O)Nc3ccc([N+](=O)[O-])cc3C)cc12", "inhibition": 2.99}, {"compound": "CCCCCCn1c(Sc2ccc(C#N)c([N+](=O)[O-])c2)nnc1-c1ccc(N(C)C)cc1", "inhibition": 16.1}, {"compound": "CCOc1ccc(-n2nc3c(Cl)nnc(-c4ccccc4)c3c2-c2ccccc2)cc1", "inhibition": 6.02}, {"compound": "O=[N+]([O-])c1cccc(CNC2CCN(Cc3ccc4ccccc4c3)CC2)c1", "inhibition": 12.4}, {"compound": "O=C(Nc1cccc(-c2cc(-c3c(Cl)cccc3Cl)no2)c1)c1cncc(-c2cccs2)c1", "inhibition": 11.1}, {"compound": "COc1ccc(NC(=O)NC2CCN(c3ccnc4cc(Cl)ccc34)C2)cc1", "note": "(stereo not given)", "inhibition": 2.85}, {"compound": "Cc1cc2nc(-c3ccc(C(=O)NCc4cccc(C(F)(F)F)c4)cc3)[nH]c2cc1C", "inhibition": -2.94}, {"compound": "CC(=O)Nc1ccc(NC(=O)c2cc(-c3cc(Cl)ccc3O)n[nH]2)cc1", "inhibition": -0.51}, {"compound": "CNc1nc(N/N=C/c2cc3c(cc2[N+](=O)[O-])OCO3)nc(Nc2cccc(C(F)(F)F)c2)n1", "inhibition": 5.94}, {"compound": "c1ccc2[nH]c(-c3ccc(-c4ccc(CN5CCC(N6CCCCC6)CC5)cc4)s3)nc2c1", "inhibition": -0.81}, {"compound": "N#CCCN1CCN(Cc2cccc(-c3ccc(-c4nc5cc(F)ccc5[nH]4)cc3)c2)CC1", "inhibition": 0.68}, {"compound": "O=[N+]([O-])c1ccc(C=NNc2nc3ccccc3[nH]2)cc1", "inhibition": 0.53}, {"compound": "Fc1cccc(COc2ccc(Nc3ncnc4ccc(-c5nnc(C(F)(F)F)o5)cc34)cc2Cl)c1", "inhibition": 4.57}, {"compound": "O=C(Nc1ccc(Cl)c(Cl)c1)N1CCc2cc3nccc(N4CCN5CCC[C@H]5C4)c3cc21", "inhibition": 4.53}, {"compound": "CSc1nccc(-c2ccc3ccnc(N)c3c2)n1", "inhibition": 10.7}, {"compound": "COc1cc(SC)c(Br)cc1-c1nc2ccncc2[nH]1", "inhibition": 2.12}, {"compound": "O=C(Nc1ccc(OC2CCN(Cc3ccco3)C2)c(Cl)c1)c1ccc2ncccc2c1", "note": "(stereo not given)", "inhibition": -3.49}, {"compound": "CCCN(CCC)C(=O)c1cc(C(=O)N[C@@H](Cc2ccccc2)[C@H](O)CNC(C)(C)c2cccc(OC)c2)cc(N2CCCCS2(=O)=O)c1", "inhibition": 1.53}, {"compound": "Cc1cc(NCCc2cccc(F)c2)nc(NC(=N)Nc2cccc(C(F)(F)F)c2)n1", "inhibition": 2.87}, {"compound": "CCCCCn1c(Sc2ccc(C#N)c([N+](=O)[O-])c2)nnc1-c1cccs1", "inhibition": 6.4}, {"compound": "COc1cc2nc(N3CCC(CNC(=O)c4ccc(-c5ccc(C(=O)N(C)C)cc5O)cc4)CC3)nc(N)c2cc1OC", "inhibition": 1.14}, {"compound": "CC(C)(C)c1cc(Cl)cc(C(=O)Nc2cc([N+](=O)[O-])ccc2Cl)c1O", "inhibition": 4.84}, {"compound": "CCOc1ncccc1CN1CCC(N2CCc3cc(NC(=O)c4cc(C)on4)ccc32)C1", "note": "(stereo not given)", "inhibition": 0.36}, {"compound": "Cc1[nH]c(C)c(-c2ccc(-c3ccc(C(F)(F)F)cc3C(F)(F)F)nc2)c(=O)c1Br", "inhibition": -2.4}]}, {"molecular_target": "Glucose transporter (Leishmania mexicana) (UniProt O61059)", "assay": "ST_JUDE_LEISH: Cytotoxicity at 2uM final concentration against transgenic Leishmania Mexicana promastigotes LmGT2 that are glucose transport deficient and complemented with the L. Mexicana glucose transporter 2. Activity is measured by DNA content using SYBR green in vitro", "assay_type": "functional", "units": {"inhibition": "%"}, "values": [{"compound": "CCOc1ccc2[nH]c(C)cc(=NN=Cc3cccnc3)c2c1", "inhibition": 7.76}, {"compound": "Cc1ccc2nc3ccccc3c(NCCN3CCN(C)CC3)c2c1", "inhibition": 21.1}, {"compound": "COc1cc(NC(=O)c2cccs2)c(C(=O)NCc2ccc(C)cc2)cc1OC", "inhibition": 7.02}, {"compound": "COc1cccc(NC(=O)NC2CCN(c3ccnc(Nc4cc(OC)c(OC)c(OC)c4)n3)C2)c1", "note": "(stereo not given)", "inhibition": 5.86}, {"compound": "COCCNc1nc(N2CCC(CNC(=O)c3ccc(-c4ccc(C(=O)N(C)C)cc4C)cc3)CC2)nc2cc(OC)c(OC)cc12", "inhibition": 1.17}, {"compound": "Cc1[nH]c(C)c(-c2ccc(-c3ccc(OC(F)(F)F)cc3)nc2)c(=O)c1Br", "inhibition": 8.85}, {"compound": "COc1ccc(OCc2ccccn2)c(C2CCN(CCCCNC(=O)c3ccc(NC(=O)c4ccc(Cl)cc4)cc3)CC2)c1", "inhibition": -2.76}, {"compound": "CCCCOc1ccc(N2C(N)=NC(N)=NC2(C)C)cc1", "inhibition": 1.88}, {"compound": "C[C@H](Cc1ccc(CCc2ccc(C[C@@H](C)NC[C@H](O)c3cccc(Cl)c3)cc2)cc1)NC[C@H](O)c1cccc(Cl)c1", "inhibition": 58.5}, {"compound": "COc1ccccc1N(C)CCNc1cc(C)nc(Nc2ccccc2)n1", "inhibition": 5.05}, {"compound": "COc1ccc(C(=O)Nc2cc(Cl)c3c(c2)C2CCCN2CC3)cc1C(F)(F)F", "note": "(stereo not given)", "inhibition": -1.06}, {"compound": "CC(=O)c1ccc(Nc2c(C(N)=O)cnc3cc(-c4c(C)noc4C)ccc23)cc1", "inhibition": 5.76}, {"compound": "CCn1c(C(C)C)cc2c3c(N)nc(N)nc3ccc21", "inhibition": 42}, {"compound": "N#Cc1ccc(-c2ccc(C(=O)NCCCCN3CCC(c4cn(CCO)c5ccccc45)CC3)cc2)cc1", "inhibition": 0.2}, {"compound": "COc1ccc(C(C(=O)NC2CCN(C[C@H](O)c3ccnc4ccc(OC)cc34)CC2)N2CCc3ccccc3C2)cc1", "note": "(stereo not given in full)", "inhibition": 2.69}, {"compound": "CNCCNCc1ccc(-c2ccc(-c3nc4cccc(C)c4[nH]3)cc2)cc1", "inhibition": 4.77}, {"compound": "COc1cc(C)nc2ccc(NC(=O)Nc3ccc([N+](=O)[O-])cc3C)cc12", "inhibition": 3.97}, {"compound": "CCCCCCn1c(Sc2ccc(C#N)c([N+](=O)[O-])c2)nnc1-c1ccc(N(C)C)cc1", "inhibition": 15.3}, {"compound": "CCOc1ccc(-n2nc3c(Cl)nnc(-c4ccccc4)c3c2-c2ccccc2)cc1", "inhibition": 0.01}, {"compound": "O=[N+]([O-])c1cccc(CNC2CCN(Cc3ccc4ccccc4c3)CC2)c1", "inhibition": 10.9}, {"compound": "O=C(Nc1cccc(-c2cc(-c3c(Cl)cccc3Cl)no2)c1)c1cncc(-c2cccs2)c1", "inhibition": 10.8}, {"compound": "COc1ccc(NC(=O)NC2CCN(c3ccnc4cc(Cl)ccc34)C2)cc1", "note": "(stereo not given)", "inhibition": 1.86}, {"compound": "Cc1cc2nc(-c3ccc(C(=O)NCc4cccc(C(F)(F)F)c4)cc3)[nH]c2cc1C", "inhibition": -2.9}, {"compound": "CC(=O)Nc1ccc(NC(=O)c2cc(-c3cc(Cl)ccc3O)n[nH]2)cc1", "inhibition": 2.29}, {"compound": "CNc1nc(N/N=C/c2cc3c(cc2[N+](=O)[O-])OCO3)nc(Nc2cccc(C(F)(F)F)c2)n1", "inhibition": 2.16}, {"compound": "c1ccc2[nH]c(-c3ccc(-c4ccc(CN5CCC(N6CCCCC6)CC5)cc4)s3)nc2c1", "inhibition": -1.09}, {"compound": "N#CCCN1CCN(Cc2cccc(-c3ccc(-c4nc5cc(F)ccc5[nH]4)cc3)c2)CC1", "inhibition": 3.71}, {"compound": "O=[N+]([O-])c1ccc(C=NNc2nc3ccccc3[nH]2)cc1", "inhibition": -0.44}, {"compound": "Fc1cccc(COc2ccc(Nc3ncnc4ccc(-c5nnc(C(F)(F)F)o5)cc34)cc2Cl)c1", "inhibition": 1.46}, {"compound": "O=C(Nc1ccc(Cl)c(Cl)c1)N1CCc2cc3nccc(N4CCN5CCC[C@H]5C4)c3cc21", "inhibition": 4.1}, {"compound": "CSc1nccc(-c2ccc3ccnc(N)c3c2)n1", "inhibition": 9.37}, {"compound": "COc1cc(SC)c(Br)cc1-c1nc2ccncc2[nH]1", "inhibition": 4.52}, {"compound": "O=C(Nc1ccc(OC2CCN(Cc3ccco3)C2)c(Cl)c1)c1ccc2ncccc2c1", "note": "(stereo not given)", "inhibition": 0.71}, {"compound": "CCCN(CCC)C(=O)c1cc(C(=O)N[C@@H](Cc2ccccc2)[C@H](O)CNC(C)(C)c2cccc(OC)c2)cc(N2CCCCS2(=O)=O)c1", "inhibition": 2.14}, {"compound": "Cc1cc(NCCc2cccc(F)c2)nc(NC(=N)Nc2cccc(C(F)(F)F)c2)n1", "inhibition": 2.41}, {"compound": "CCCCCn1c(Sc2ccc(C#N)c([N+](=O)[O-])c2)nnc1-c1cccs1", "inhibition": 2.32}, {"compound": "COc1cc2nc(N3CCC(CNC(=O)c4ccc(-c5ccc(C(=O)N(C)C)cc5O)cc4)CC3)nc(N)c2cc1OC", "inhibition": -1.24}, {"compound": "CC(C)(C)c1cc(Cl)cc(C(=O)Nc2cc([N+](=O)[O-])ccc2Cl)c1O", "inhibition": 4.28}, {"compound": "CCOc1ncccc1CN1CCC(N2CCc3cc(NC(=O)c4cc(C)on4)ccc32)C1", "note": "(stereo not given)", "inhibition": -0.18}, {"compound": "Cc1[nH]c(C)c(-c2ccc(-c3ccc(C(F)(F)F)cc3C(F)(F)F)nc2)c(=O)c1Br", "inhibition": 0.14}]}]}
